Sampled rows, rich in hits. Any-hit rate of the full collection: about 9.2%.
ELG1 genotoxic: inducers of genotoxicity in HEK293T ELG1-luciferase cells | Potency, µM (series often up to 46 µM), usual class: activators | 1.3% of 330,000 active | HEK293T ELG1-luciferase reporter, luminescence, 16 h; further: nearly all actives have a fitted effect of over 60% in size
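Reporter readout depends on ELG1 protein level, which increases with genetic stress. After 16 hr compound exposure at 37 °C, luciferase activity was quantified using ONE-Glo.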
SMN2 splice enh: increases expression of the SMN2 splice variant; HEK293 SMN2-luciferase splicing reporter, luminescence, 30-36 h; Potency, µM (series often up to 46.1 µM), most hits filed as activators; 2.8% of 210,000 active; further: nearly all actives have a fitted effect of over 55% in size
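HEK293 cells carry an SMN2 […]–luciferase reporter in which exon 7 inclusion puts luciferase in frame. Cells were plated 10-12 h before compound addition, then incubated 30-36 h at 37C. ONE-Glo luminescence was read; sodium butyrate at 4.5 mM final served as control.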
ELG1 repair inh: blocks ELG1-dependent DNA repair in HEK293T cells; AID 504467; HEK293T ELG1-luciferase reporter, luminescence, 16 h; DNA damage induced by 5-fluorouridine; Potency, µM (series often up to 46.1 µM), actives largely listed as inhibitors; 2.3% of 330,000 active; further: nearly all actives have a fitted effect of over 55% in size
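5-Fluorouridine DNA damage + compound/DMSO, 2,000 cells/well, 16 h, 37 °C/5% CO2. ONE-Glo, 30 min RT, luminescence. Readout = decrease in reporter signal.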
Rab9 promoter act: activators of Rab9 promoter. Huh7 Rab9 promoter-luciferase reporter, luminescence, 24 h. Potency, µM (doses to about 9.22 µM), most hits filed as activators. 2.8% of 320,000 active. AID 485297; further: nearly all actives have a fitted effect of over 60% in size
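Rab9 promoter-driven luciferase in stably transfected Huh7 cells; 1500 cells/well rested 2 h, exposed to compound in DMSO for 24 h at 37 °C, 5% CO2. Luminescence read 10 min after adding luciferase reagent at ambient temperature.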
NPC1 promoter act: activates the NPC1 promoter. Huh7 NPC1 promoter luciferase reporter, 24 h. Potency, µM (top dose mostly 9.22 µM), usual class: activators. 2.4% of 320,000 active. AID 485313; further: nearly all actives have a fitted effect of over 60% in size
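Quantitative HTS used a cell-based reporter: Huh7 cells stably bearing the NPC1 promoter upstream of luciferase were treated with compounds for 24 h, and promoter activation was read as luminescence.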
FLuc counter: firefly luciferase modulation, counter-screen for miR-21 project; Potency, µM (doses to about 57.5 µM), most hits filed as inhibitors; P08659; purified FLuc, Km substrates, luminescence inhibition; 6.9% of 360,000 active; further: nearly all actives have a fitted effect of over 55% in size
Target sequence (P08659 whole entry, looked up): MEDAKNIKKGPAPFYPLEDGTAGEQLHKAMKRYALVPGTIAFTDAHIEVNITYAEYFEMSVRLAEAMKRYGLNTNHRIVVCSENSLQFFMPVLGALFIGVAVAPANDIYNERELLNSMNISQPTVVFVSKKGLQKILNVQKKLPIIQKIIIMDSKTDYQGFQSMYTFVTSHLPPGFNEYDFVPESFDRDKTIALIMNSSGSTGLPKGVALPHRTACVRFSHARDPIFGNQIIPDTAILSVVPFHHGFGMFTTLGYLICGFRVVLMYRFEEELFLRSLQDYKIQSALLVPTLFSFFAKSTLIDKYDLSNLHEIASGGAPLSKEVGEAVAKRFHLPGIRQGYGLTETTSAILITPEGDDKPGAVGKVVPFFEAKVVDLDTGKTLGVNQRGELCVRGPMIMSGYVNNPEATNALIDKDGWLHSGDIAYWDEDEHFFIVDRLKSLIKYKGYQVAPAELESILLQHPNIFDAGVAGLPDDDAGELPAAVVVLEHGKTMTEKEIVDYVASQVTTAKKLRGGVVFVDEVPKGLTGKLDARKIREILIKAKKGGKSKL
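Purified P. pyralis luciferase, 10 nM final, with Km-level 10 uM D-luciferin and 10 uM ATP in 50 mM Tris acetate pH 7.5, 10 mM Mg acetate, 0.01% Tween-20, 0.05% BSA; 6-point qHTS titration about 60 µM downward; luminescence read.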
Numbers stand for hits; [ ] = remark or other dose. The call rests on the fitted dose curve; in most records, active means well fitted curve in the direction sought with a large enough effect; inconclusive means small, poorly fitted or top-dose-only effect, or another doubt; inactive means no such curve, though single readings can be large; an effect the other way counts as inactive or inconclusive.

Results for Cc1ccc(OCc2cc(C(=O)NC(C)Cc3cnccn3)no2)cc1C (stereo not given) ?
ELG1 genotoxic: inactive; ELG1 repair inh: inactive; Rab9 promoter act: inactive; NPC1 promoter act: inactive; FLuc counter: inactive

Results for Cn1cncc1C#Cc1ccc2cc(CCO)oc(=O)c2c1 ?
ELG1 genotoxic: inactive; ELG1 repair inh: inactive; Rab9 promoter act: inactive; NPC1 promoter act: inactive; FLuc counter: inactive

How did O=C(CSc1nc2ccccc2[nH]1)Nc1cccc(S(=O)(=O)N2CCOCC2)c1 do in these assays?
ELG1 genotoxic: inactive; ELG1 repair inh: inconclusive; Rab9 promoter act: inactive; NPC1 promoter act: inactive; FLuc counter: inactive

How did COc1ccc(OC)c(NC(=O)C2CCC(CNc3c(N4CCC(C)CC4)c(=O)c3=O)CC2)c1 (stereo not given) do in these assays?
ELG1 genotoxic: inactive; SMN2 splice enh: 15.8µM; ELG1 repair inh: inconclusive; Rab9 promoter act: inactive; NPC1 promoter act: inactive; FLuc counter: inactive

Results for COc1ccccc1C(=O)Nc1nnc(SCc2cc(=O)c3ccccc3[nH]2)s1 ?
FLuc counter: inactive

Results for COc1ccc(C(=O)Nc2ccc3c(c2)nc(CCNC(C)=O)n3C)cc1 ?
ELG1 genotoxic: 18.4µM; SMN2 splice enh: inconclusive; ELG1 repair inh: inconclusive; Rab9 promoter act: inconclusive; NPC1 promoter act: 2.82µM; FLuc counter: 12µM

How did CCOC(=O)c1cc(CC)sc1NC(=O)c1cc(OCC)c(OCC)c(OCC)c1 do in these assays?
ELG1 genotoxic: inactive; SMN2 splice enh: inactive; ELG1 repair inh: inactive; Rab9 promoter act: inactive; NPC1 promoter act: inactive; FLuc counter: inactive

What do the screens show for `CCS(=O)(=O)N1Cc2ccccc2CC1C(=O)Nc1cccc(C)c1` (stereo not given)?
ELG1 genotoxic: inactive; SMN2 splice enh: inconclusive; ELG1 repair inh: inconclusive; Rab9 promoter act: inactive; NPC1 promoter act: inconclusive; FLuc counter: 23.9µM

How did Cc1ccc(NC(=O)CSc2ccccc2)cc1S(=O)(=O)N1CCOCC1 do in these assays?
ELG1 genotoxic: inactive; ELG1 repair inh: inactive; Rab9 promoter act: inactive; NPC1 promoter act: inactive; FLuc counter: inactive

Results for CCCCC(=O)Nc1nnc(C2=COCCO2)o1 ?
ELG1 genotoxic: inactive; SMN2 splice enh: inconclusive; ELG1 repair inh: inactive; Rab9 promoter act: inactive; NPC1 promoter act: inactive; FLuc counter: inactive

How did c1csc(-c2ccc(N3CCOCC3)nn2)c1 do in these assays?
ELG1 genotoxic: inconclusive; ELG1 repair inh: inconclusive; Rab9 promoter act: 0.501µM; NPC1 promoter act: 0.398µM; FLuc counter: 2.39µM

What do the screens show for `Cc1nc(NC(=O)c2ccccc2)sc1-c1csc(N)n1`?
ELG1 genotoxic: inactive; SMN2 splice enh: inactive; ELG1 repair inh: inactive; Rab9 promoter act: inactive; NPC1 promoter act: inconclusive; FLuc counter: 9.5µM

How did CCCCOc1ccc(-c2ncc([N+](=O)[O-])cn2)cc1 do in these assays?
ELG1 genotoxic: inconclusive; ELG1 repair inh: inconclusive; Rab9 promoter act: 3.2µM; NPC1 promoter act: 4µM; FLuc counter: inconclusive

What do the screens show for `CCCC(=O)N1CCCC(c2nc(-c3cccc(OC)c3)no2)C1` (stereo not given)?
ELG1 genotoxic: inconclusive; SMN2 splice enh: 11µM; ELG1 repair inh: inconclusive; Rab9 promoter act: 1.4µM; NPC1 promoter act: 3.5µM; FLuc counter: 9.5µM

How did COc1ccccc1/C=C/C=C1\Oc2c(ccc(O)c2CN(C)C)C1=O do in these assays?
ELG1 genotoxic: inactive; ELG1 repair inh: inactive; Rab9 promoter act: inactive; NPC1 promoter act: inactive; FLuc counter: 3.01µM

Results for c1ccc(Cn2c(-c3ccccc3)c[n+]3c2SCCC3)cc1 ?
ELG1 genotoxic: inactive; ELG1 repair inh: 13µM; Rab9 promoter act: inactive; NPC1 promoter act: inactive; FLuc counter: inactive

What do the screens show for `Cc1cccc(NC(=O)C2CCCN(S(=O)(=O)c3ccc4c(c3)CCCC(=O)N4)C2)c1` (stereo not given)?
FLuc counter: inactive

How did C=CCn1c(SCc2ccccc2Cl)nnc1-c1sc2nc(C)cc(C)c2c1N do in these assays?
ELG1 genotoxic: inactive; ELG1 repair inh: 21µM; Rab9 promoter act: inactive; NPC1 promoter act: inactive; FLuc counter: inactive

What do the screens show for `O=c1[nH]c(-c2ccc(-c3cccc(Cl)c3)o2)nc2ccccc12`?
ELG1 genotoxic: 2.6µM; ELG1 repair inh: inconclusive

Results for Cc1ccc(C(=O)N2CCc3cc(CNC(=O)CSc4ccccc4)ccc32)cc1 ?
FLuc counter: 24µM

Results for CCOC(=O)c1c(C)sc(-c2c(-c3ccc4c(c3)OCCO4)[nH]c3c2c(=O)n(C)c(=O)n3C)c1O ?
FLuc counter: inactive

What do the screens show for `CCC(=O)Oc1ccc(C(=O)Nc2cccc(NC(=O)c3ccco3)c2)cc1`?
ELG1 genotoxic: inactive; ELG1 repair inh: inactive; Rab9 promoter act: inactive; NPC1 promoter act: inactive; FLuc counter: inconclusive

Results for CCN1C(=O)S/C(=C/c2ccc(Sc3nc4ccccc4[nH]3)o2)C1=O ?
ELG1 genotoxic: inactive; SMN2 splice enh: inactive; ELG1 repair inh: 12µM; Rab9 promoter act: inactive; NPC1 promoter act: inactive; FLuc counter: inactive

What do the screens show for `COc1ccc(NC(=O)c2cccc(N3C(=O)C4C5C=CC(C6CC56)C4C3=O)c2)c(OC)c1` (stereo not given)?
ELG1 genotoxic: inactive; ELG1 repair inh: inconclusive; Rab9 promoter act: inactive; NPC1 promoter act: inactive; FLuc counter: inconclusive

How did CCc1cc(=O)oc2cc(C)cc(OCC(=O)NCCc3c[nH]c4ccccc34)c12 do in these assays?
ELG1 genotoxic: inactive; ELG1 repair inh: 5.8µM; Rab9 promoter act: inactive; NPC1 promoter act: inactive; FLuc counter: inactive

What do the screens show for `COC(=O)c1scc(-c2ccc(C)cc2)c1S(=O)(=O)Nc1cc(OC)c(OC)c(OC)c1`?
FLuc counter: inactive

What do the screens show for `CN1/C(=C\C(=O)c2cccnc2)Sc2ccccc21`?
ELG1 genotoxic: inconclusive; SMN2 splice enh: 14µM; ELG1 repair inh: inconclusive; Rab9 promoter act: 2.2µM; NPC1 promoter act: 2.5µM; FLuc counter: 9.5µM

Results for CCn1cc2nc(SCC(=O)Nc3ccc(F)cc3F)n(Cc3ccccc3)c(=O)c2n1 ?
ELG1 genotoxic: inactive; ELG1 repair inh: inactive; Rab9 promoter act: inactive; NPC1 promoter act: inactive; FLuc counter: inactive

Results for Cc1csc(NC(=O)c2ccccc2[N+](=O)[O-])n1 ?
ELG1 genotoxic: inactive; SMN2 splice enh: inactive; ELG1 repair inh: inactive; Rab9 promoter act: inactive; NPC1 promoter act: inactive; FLuc counter: inactive

Results for N#C/C(=N\Nc1ccc(Br)cc1)C(=N)N1CCOCC1 ?
ELG1 genotoxic: inconclusive; SMN2 splice enh: inconclusive; ELG1 repair inh: inconclusive; Rab9 promoter act: 4µM; NPC1 promoter act: 3.5µM; FLuc counter: inconclusive

What do the screens show for `O=C(Nc1ccc(C(F)(F)F)cc1)c1cnc(N2CCN(c3ccccn3)CC2)c2ccccc12`?
ELG1 genotoxic: inactive; SMN2 splice enh: inactive; ELG1 repair inh: 5.2µM; Rab9 promoter act: inactive; NPC1 promoter act: inactive; FLuc counter: inactive

Source: PubChem
